Screening results: PubChem, National Center for Advancing Translational Sciences (NCATS)
uPA generation = blocks generation of uPA at the cell surface; Potency, µM (titrated, usually from 38.3 µM), inactives show at the top dose activity change, negative = inhibition, most hits filed as inhibitors; cell surface uPA generation assay, qHTS; AID 540303; actives 0.31% (n = 330,000); active = well fitted inhibition curve with a large enough effect; inconclusive = small, poorly fitted or top-dose-only effect; inactive = no such curve, though single readings can be large or run the other way; tested in mouse RAW 264.7 cells; note: % is set by controls: 0 for no effect and ±100 for the full control effect; nearly all actives have a fitted effect of over 55% in size
FUS yeast rescue = FUS proteinopathy suppression in yeast. S. cerevisiae FUS-expressing, growth rescue, OD600, 24 h. Potency, µM (titrated, usually from 76.6 µM), hits mostly activators. actives 0.24% (n = 390,000). AID 1347120;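 note: plate controls were DMSO vehicle for no effect and reference control for full effect; nearly all actives have a fitted effect of over 55% in size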
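Yeast expressing FUS under galactose induction, OD 0.005 in 2% galactose medium; compounds in a dilution series, 24 h at 30C. Growth rescue by absorbance at 600 nm; CP55940 positive control, DMSO negative.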
BCR signal inh = chronic active BCR signaling inhibition. ABC-DLBCL IkBa-CBG/CBR reporter, luminescence ratio, 4 h. Potency, µM (highest dose often 46.1 µM), inactives show at the highest dose activity change, negative = inhibition, usual class: inhibitors. actives 0.05% (n = 340,000); active = well fitted inhibition curve with a large enough effect in the signal ratio, with a control signal flat, not every such curve was filed as active; inconclusive = small, poorly fitted or top-dose-only effect, or effect the other way, or a change in a side signal; the % refers to the signal ratio;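 note: plate controls were basal doxycycline-induced cells for no effect and cells given 10 µM MG132 for full effect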
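Doxycycline induced both beetle luciferases in TMD8 lymphoma cells; IKK-driven degradation limits the IkappaBalpha-fused green signal, while red luminescence normalises for cell number and nonspecific effects. Compounds tested up to 46 uM, 4 hrs.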
aSyn rescue = rescues yeast growth from alpha-synuclein toxicity; actives 0.14% (n = 370,000); Potency, µM (doses to about 46.1 µM), inactives show at the top dose growth rescue (activation), hits mostly activators; Yeast expressing alpha-synuclein, growth rescue, BacTiter-Glo, 24 h; note: % of control where 0% means no effect; nearly all actives have a fitted effect of over 65% in size
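Galactose-induced alpha-syn yeast (OD600=0.02, raffinose-pregrown) + pinned cpd, 24 hr, 30 deg C; growth by BacTiter-Glo luminescence. Growth restoration scores as activation.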
TDP43 rescue = inhibitors of TDP-43 toxicity in yeast; Potency, µM (top dose mostly 46.1 µM), without a hit: at the top dose growth rescue (activation), most hits filed as activators; TDP-43 expressing yeast growth rescue, BacTiter-Glo, 24 h; actives 1.8% (n = 410,000); note: % of control where 0% means no effect; nearly all actives have a fitted effect of over 50% in size
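Readout is BacTiter-Glo luminescence of cell growth, so inhibitors register as activators. TDP-43-expressing yeast at OD600=0.02 in galactose medium, after raffinose pregrowth to mid-log, were incubated with compound for 24 hr at 30 deg C.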
Abeta rescue = A-beta toxicity reversal in yeast. yeast expressing A-beta42, growth rescue, OD600, 48 h; response scale: 0% DMSO, 100% iron-clioquinol control. Potency, µM (doses to about 46.1 µM), most hits filed as activators. actives 0.063% (n = 410,000). AID 1347071; note: nearly all actives have a fitted effect of over 55% in size
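Yeast growth medium received pinned compounds, then yeast cells expressing toxic A-beta were added; plates incubated at 30 C for 48 hr. Growth read as absorbance at 600 nm, normalized to DMSO and equimolar FeCl3 plus clioquinol controls.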
* = called active by the depositor. Shown are actives, neighbours in structure and some others; about 2.3% of the full set was active somewhere. Unless noted, calls come from the whole dose curve; as a rule, active = well fitted curve in the direction sought with a large enough effect; inconclusive = small, poorly fitted or top-dose-only effect, or another doubt; inactive = no such curve, though single readings can be large; an effect the other way counts as inactive or inconclusive. Potency is the fitted concentration of half-maximal effect.

How did Cc1nn(-c2ccccc2)c(C)c1C(=O)OCC(=O)Nc1ccccc1F do in these assays?
uPA generation: 10µM*; FUS yeast rescue: inactive; BCR signal inh: inconclusive; aSyn rescue: -10%; TDP43 rescue: 0%; Abeta rescue: inactive

What do the screens show for `COc1cccc2c1C(=O)c1c(O)c3c(c(O)c1C2=O)C[C@@](O)(C(=O)CO)C[C@@H]3OC1CC(N)C(O)C(C)O1` (stereo partly specified)?
uPA generation: -12%; aSyn rescue: inconclusive; TDP43 rescue: -6%; Abeta rescue: inactive

Results for COC(=O)c1ccc(OCC2c3cc(OC)c(OC)cc3CCN2C(=O)Cc2ccccc2)cc1 (stereo unspecified) ?
FUS yeast rescue: inconclusive; BCR signal inh: 0%; aSyn rescue: 1%; TDP43 rescue: 20µM*; Abeta rescue: inactive

How did COc1cccc(C2c3cc4c(cc3OC(N3CCCC3)C2C)OCO4)c1O (stereo unspecified) do in these assays?
uPA generation: -9%; aSyn rescue: 0%; TDP43 rescue: 0%; Abeta rescue: inactive

Results for CCCCCOC(=O)c1c(N)n(CCOC)c2nc3ccccc3nc12 ?
uPA generation: 8%; FUS yeast rescue: inactive; BCR signal inh: inconclusive; aSyn rescue: 3%; TDP43 rescue: 18µM*; Abeta rescue: inactive

Results for CCOc1c(Cl)cc(Cl)cc1CNCCNCCO ?
uPA generation: -2%; FUS yeast rescue: inactive; BCR signal inh: -22%; aSyn rescue: 12%; TDP43 rescue: -19%; Abeta rescue: inactive

What do the screens show for `Cc1ccnc(NC(=O)Cc2ccc(-c3ccccc3)cc2)c1`?
uPA generation: inconclusive; FUS yeast rescue: inactive; BCR signal inh: inconclusive; aSyn rescue: 5%; TDP43 rescue: 14µM*; Abeta rescue: inactive

Results for NC(=O)c1ccc(-n2nnnc2Oc2ccccc2)cc1 ?
uPA generation: 2%; FUS yeast rescue: inactive; BCR signal inh: inconclusive; aSyn rescue: -10%; TDP43 rescue: -17%; Abeta rescue: inactive

How did Cc1nn(Cc2cccc(C(=O)Nc3ccn(Cc4c(F)c(F)cc(F)c4F)n3)c2)c(C)c1[N+](=O)[O-] do in these assays?
FUS yeast rescue: inactive; BCR signal inh: -8%; aSyn rescue: -2%; TDP43 rescue: 0%; Abeta rescue: inactive

How did O=C(/C=C/c1cccc([N+](=O)[O-])c1)Nc1cccc(NC(=O)c2cccs2)c1 do in these assays?
uPA generation: -2%; FUS yeast rescue: inactive; BCR signal inh: inconclusive; aSyn rescue: -1%; TDP43 rescue: 13%; Abeta rescue: inactive

How did CCOC(=O)c1sc2nccc(N(C)C)c2c1N=CNOCc1c(F)cccc1Cl do in these assays?
uPA generation: 13%; FUS yeast rescue: inactive; BCR signal inh: 30%; aSyn rescue: 5%; TDP43 rescue: 18µM*; Abeta rescue: inactive

How did CC(C)c1ccc(OCC(=O)NNC(=S)NC(=O)c2ccco2)c(Br)c1 do in these assays?
uPA generation: -7%; FUS yeast rescue: inactive; BCR signal inh: 0%; aSyn rescue: 15%; TDP43 rescue: 10µM*; Abeta rescue: inactive

How did Cc1ccc(S(=O)(=O)NCCc2csc(-c3cccc(F)c3)n2)cc1 do in these assays?
FUS yeast rescue: inactive; TDP43 rescue: 18µM*; Abeta rescue: inactive

How did Cc1ccc(Nc2nc3ccccc3c3nnc(C)n23)cc1Cl do in these assays?
FUS yeast rescue: inactive; TDP43 rescue: 13%; Abeta rescue: inactive

How did CCC(=O)N1CCc2cc(CNS(=O)(=O)c3ccc(Cl)s3)ccc21 do in these assays?
FUS yeast rescue: inactive; TDP43 rescue: 13µM*; Abeta rescue: inactive

Results for CCn1cc(C(=O)OCC(=O)c2cc(C)n(-c3ccccc3)c2C)c(=O)c2ccc(C)nc21 ?
uPA generation: -3%; FUS yeast rescue: inactive; BCR signal inh: inconclusive; aSyn rescue: 2%; TDP43 rescue: 28%; Abeta rescue: inactive

What do the screens show for `Cc1ccc(S(=O)(=O)N(C)C[C@@H]2OCCCC[C@@H](C)Oc3ccc(NS(=O)(=O)c4c(C)noc4C)cc3C(=O)N([C@H](C)CO)C[C@@H]2C)cc1`?
FUS yeast rescue: 16µM*; aSyn rescue: 3%; TDP43 rescue: 11%; Abeta rescue: inactive

What do the screens show for `Clc1ccc(-c2nc3c4ccccc4ccn3c2Cc2cccc(Cl)c2)cc1`?
FUS yeast rescue: inactive; aSyn rescue: 9%; TDP43 rescue: 6%; Abeta rescue: inactive

Results for CN(C)S(=O)(=O)Oc1ccsc1C(=O)Nc1ccc(C(F)(F)F)cc1 ?
uPA generation: 3%; FUS yeast rescue: inactive; BCR signal inh: inconclusive; aSyn rescue: -15%; TDP43 rescue: 2%; Abeta rescue: inconclusive

What do the screens show for `CCOc1cccc(-c2nnc3sc(C4CCCCC4)nn23)c1`?
uPA generation: 1%; FUS yeast rescue: inconclusive; BCR signal inh: -1%; aSyn rescue: -5%; TDP43 rescue: 18µM*; Abeta rescue: inactive

How did CCOc1ccc(Br)cc1C1=NN(C(C)=O)C(c2ccc([N+](=O)[O-])s2)O1 (stereo unspecified) do in these assays?
uPA generation: 6.3µM*; FUS yeast rescue: inactive; BCR signal inh: inconclusive; aSyn rescue: -18%; TDP43 rescue: 19%; Abeta rescue: inactive

How did COc1ccc(NC(=O)c2ccc3ncsc3c2)cc1 do in these assays?
uPA generation: -6%; FUS yeast rescue: inactive; BCR signal inh: inconclusive; aSyn rescue: -27%; TDP43 rescue: 7.1µM*; Abeta rescue: inconclusive

What do the screens show for `Cc1ccc(C(=O)NNc2nc3ccccc3nc2C(F)(F)F)cc1`?
uPA generation: 1%; FUS yeast rescue: inactive; BCR signal inh: 0%; aSyn rescue: 1%; TDP43 rescue: 17%; Abeta rescue: inactive

How did CCN(CC(=O)Nc1ccc(NC(C)=O)cc1)C(=O)/C=C/c1ccc([N+](=O)[O-])cc1 do in these assays?
uPA generation: 0%; FUS yeast rescue: inactive; BCR signal inh: 14%; aSyn rescue: 0%; TDP43 rescue: 13%; Abeta rescue: inactive

How did CC(OC(=O)c1ccc2ccccc2c1)C(=O)N(C)Cc1ccccc1 (stereo unspecified) do in these assays?
uPA generation: inconclusive; FUS yeast rescue: inactive; BCR signal inh: -2%; aSyn rescue: -1%; TDP43 rescue: 26%; Abeta rescue: inactive

What do the screens show for `COc1cc(N2C(=O)C=CC2=O)ccc1N1C(=O)C=CC1=O`?
uPA generation: -7%; aSyn rescue: 15%; TDP43 rescue: 20µM*; Abeta rescue: inactive
